An excerpt weighted towards active compounds, which were near 1.3% of everything screened.
Pin1 inhibitor – human Pin1 inhibition; Q13526; Pin1 FP peptide displacement, HiFluor488, 10 min; Potency, µM (doses to about 115 µM), without a hit: at the highest dose activity, negative = inhibition, most hits filed as inhibitors; hit rate 0.009% among 390,000; active = well fitted inhibition curve with a large enough effect in the polarisation, with a control signal flat, not every such curve was filed as active; inconclusive = small, poorly fitted or top-dose-only effect, or effect the other way, or a change in a side signal; inactive = no such curve, though single readings can be large or run the other way; the % refers to the polarisation; also: potency is read from the fitted curve at half-maximal effect
rTrxR1 inhibitor – rat TrxR1 inhibition; recombinant rTrxR1, NADPH fluorescence consumption, selenite substrate; hit rate 1% among 390,000; O89049; Potency, µM (titrated, usually from 114 µM), for the others: top-dose activity change, negative = inhibition, usual class: inhibitors; AID 588453; also: potency is read from the fitted curve at half-maximal effect; nearly all actives have a fitted effect of over 65% in size
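Rat TrxR1 (90 nM in the dispensed reagent) was pre-reduced with 400 uM NADPH for 5 min at room temperature, then incubated with compound for 15 min. After 400 uM selenite was added, NADPH fluorescence (Ex 340/Em 450 nm) was followed for 8 min.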
KAT2A inh – inhibitors of human GCN5L2 histone acetyltransferase; Q92830; hit rate 0.21% among 390,000; GCN5L2 HAT assay, ThioGlo1 CoA-SH fluorescence; Potency, µM (top dose mostly 58.9 µM), inactives show top-dose activity change, negative = inhibition, most hits filed as inhibitors; also: potency is read from the fitted curve at half-maximal effect
Target sequence (Q92830 whole entry, looked up): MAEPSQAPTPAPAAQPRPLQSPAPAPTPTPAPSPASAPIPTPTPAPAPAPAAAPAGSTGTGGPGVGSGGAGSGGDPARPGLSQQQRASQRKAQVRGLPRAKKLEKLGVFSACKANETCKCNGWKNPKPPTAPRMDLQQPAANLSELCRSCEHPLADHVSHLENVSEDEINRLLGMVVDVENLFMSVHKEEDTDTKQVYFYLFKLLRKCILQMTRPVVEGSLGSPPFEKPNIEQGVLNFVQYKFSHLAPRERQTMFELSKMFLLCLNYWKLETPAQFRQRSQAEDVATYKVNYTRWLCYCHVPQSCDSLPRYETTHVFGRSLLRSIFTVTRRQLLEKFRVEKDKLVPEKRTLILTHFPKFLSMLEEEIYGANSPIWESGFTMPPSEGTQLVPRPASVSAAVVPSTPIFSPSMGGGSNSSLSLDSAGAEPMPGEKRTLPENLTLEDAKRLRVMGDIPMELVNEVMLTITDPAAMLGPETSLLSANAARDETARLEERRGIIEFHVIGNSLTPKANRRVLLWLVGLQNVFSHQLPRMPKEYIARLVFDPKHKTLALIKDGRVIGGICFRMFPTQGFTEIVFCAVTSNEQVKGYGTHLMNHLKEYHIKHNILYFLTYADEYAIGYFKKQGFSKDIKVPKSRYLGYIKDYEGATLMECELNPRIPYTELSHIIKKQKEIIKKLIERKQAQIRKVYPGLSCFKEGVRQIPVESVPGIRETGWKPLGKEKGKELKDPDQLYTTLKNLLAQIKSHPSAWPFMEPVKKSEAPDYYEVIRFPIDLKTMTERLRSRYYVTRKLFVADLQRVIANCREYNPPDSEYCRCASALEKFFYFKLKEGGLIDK
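qHTS, 1536-well. 20nM enzyme, pH 7.5 HEPES/EDTA/Tween-20 buffer; 15 min compound preinc., RT. Start: 75uM H3(1-25), 70uM AcCoA, 50uM ThioGlo1. Read Ex340/Em540 at t=0 (autofluorescence flag) and t=20 min.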
GALK inhibitor – inhibitors of human galactokinase. hit rate 0.007% among 270,000. Purified GALK, Kinase-Glo residual ATP luminescence. Potency, µM (series often up to 57.5 µM), without a hit: top-dose activity change, negative = inhibition, usual class: inhibitors. P51570; also: potency is read from the fitted curve at half-maximal effect
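Kinase-Glo Plus luminescence measured ATP left after a 1 h room-temperature reaction. The reaction used 5 nM GALK, 100 uM galactose and 35 uM ATP at pH 8.0 (20 mM HEPES, 5 mM MgCl2, 60 mM NaCl, 1 mM DTT, 0.01% BSA).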
TrxR1 substrate – substrates of rat thioredoxin reductase 1 | Potency, µM (highest dose often 114 µM), without a hit: top-dose activity change, negative = substrate turnover | AID 588456 | hit rate 0.01% among 390,000 | purified TrxR1 substrate turnover, NADPH consumption readout | O89049; also: potency is read from the fitted curve at half-maximal effect; nearly all actives have a fitted effect of over 50% in size
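Rat TrxR1, dispensed at 90 nM, was prereduced with 400 uM NADPH (final) for 5 min at ~22 deg C, then incubated with compound 15 min before 400 uM selenite. A first-read NADPH fluorescence drop versus no-compound background flagged substrates.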
Giardia killer – Giardia lamblia killing. Giardia lamblia trophozoite viability. activity change, % at 7.66 µM, hits read low. hit rate 0.15% among 340,000; in the data active = activity change below about -80%; inconclusive = between about -30% and that limit;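 also: parasites exposed to compound for two days anaerobically before the ATP read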
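Luminescent ATP signal served as the viability read-out, measured 15-30 min after adding ATP detection reagent to trophozoites that had been incubated with compounds for 48 hrs at 37 deg C anaerobically at 100 cells/well.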
An asterisk follows results filed as active; i = inactive; ? = inconclusive; nt = no result given; [ ] = remark or other dose. Unless noted, calls follow the shape of the dose curve; as a rule, active = well fitted curve in the direction sought with a large enough effect; inconclusive = small, poorly fitted or top-dose-only effect, or another doubt; inactive = no such curve, though single readings can be large; an effect the other way counts as inactive or inconclusive. % is scaled to controls: 0 for no effect and ±100 for the full control effect.

SMILES	Pin1 inhibitor	rTrxR1 inhibitor	KAT2A inh	GALK inhibitor	TrxR1 substrate	Giardia killer
COP(=S)(OC)Oc1ccc([N+](=O)[O-])cc1	nt	nt	-7.8%	nt	nt	nt
COC[C@H]1OC(=O)c2coc3c2[C@@]1(C)C1=C(C3=O)[C@H]2CCC(=O)[C@@]2(C)C[C@H]1OC(C)=O	nt	nt	-26.5%	nt	nt	nt
CCCCCCCCCC[Si](C)(C)CCC(=O)N[C@@H](Cc1ccc(C)cc1)c1ccccc1	nt	5.0%	nt	nt	-0.4%	nt
O=C1NC(=O)C(=Cc2ccccc2[N+](=O)[O-])C(=O)N1	-9.8%	7.94µM*	nt	nt	5.7%	-2.0
O=c1c2ccccc2nc(/C=C/c2ccc([N+](=O)[O-])o2)n1-c1ccc(O)cc1	?	-3.7%[57.1 µM]	-9.8%	-6.5%	1.2%[57.1 µM]	-84.8*
CCCCN1C(=O)/C(=C\c2ccco2)C(=O)N(CCc2ccccc2)C1=O	-4.5%	?	39.8µM*	2.9%	-6.8%	-13.8
CCc1ccc(N2C(=O)NC(=O)/C(=C\C=C\c3ccco3)C2=O)cc1	?	-27.7%	-13.1%	5.1%	-4.2%	5.9
CCCC(=O)NC(Oc1ccc(C(C)=O)cc1)C(Cl)(Cl)Cl (centres undefined)	-3.5%	25.1µM*	-3.1%	-1.2%	1.8%	7.8
CSCC[C@H](NC(=O)[C@H](CC(C)C)NC(=O)[C@@H](Cc1cnc[nH]1)NC(=O)[C@H](Cc1ccccc1)NC(=O)[C@@H](Cc1ccccc1)NC(=O)[C@@H](N)Cc1ccc(O)cc1)C(N)=O	nt	nt	-4.6%	nt	nt	nt
NCCCNCCCCNCCCNC(=O)Cc1ccc(O)cc1	nt	nt	12.7%[12.7 µM]	nt	nt	nt
O=C(O)CCCc1ccc(N(CCCl)CCCl)cc1	0.0%	50.1µM*	-2.3%	-0.4%	12.2%[57.1 µM]	-5.4
CNCCc1ccc(OC)c(OC)c1	5.0%	20µM*	?	3.3%	5.9%[57.1 µM]	-3.6
O=C1NC(=O)N(c2ccccc2)C(=O)/C1=C\c1ccc([N+](=O)[O-])o1	nt	nt	-7.1%	-4.6%	nt	nt
O=S(=O)(c1ccc(O)cc1)c1ccc(O)cc1	0.6%	7.5%	1.7%	1.7%	-2.1%	4.7
Cc1cccc(-n2c(/C=C/c3ccc([N+](=O)[O-])o3)nc3ccccc3c2=O)c1	?	?	-2.9%	-0.5%	-5.8%	-88.1*
O=[N+]([O-])c1ccc(CN2CCN(c3ccc(Cl)cc3)CC2)o1	-14.9%	?	-4.8%	2.7%	-0.8%	-93.7*
C=CCN1C(=O)/C(=C/c2cc(C)n(-c3ccccn3)c2C)C(=O)NC1=S	23.4%	50.1µM*	-1.5%	0.1%	-14.5%	-3.0
O=C(O)c1ccccc1-c1ccc(C=C2C(=O)N(c3ccccc3)C(=S)N(c3ccccc3)C2=O)o1	?	8.91µM*	?	-3.1%	1.4%	20.2
CCC(C)N1C(=O)/C(=C/c2ccc3c(c2)CCN3CCCCl)C(=O)NC1=S (centres undefined)	?	12.6µM*	2.4%	-8.0%	0.3%	15.7
COC(=O)[C@@]1(O)C[C@@H]2O[C@@]1(C)n1c3ccccc3c3c4c(c5c6ccccc6n2c5c31)C(=O)NC4	nt	nt	-3.0%	nt	nt	nt
Cc1ccccc1C(=O)NC(Oc1ccccc1)C(Cl)(Cl)Cl (centres undefined)	1.9%	-5.2%[57.1 µM]	-2.4%	-2.6%	6.4%[57.1 µM]	-15.3
COc1ccc(C=C2C(=O)NC(=S)NC2=O)cc1	-14.7%	2.82µM*	nt	nt	-4.4%	1.5
O=C1NC(=S)NC(=O)C1=Cc1ccc(OCc2ccccc2)cc1	6.9%	7.94µM*	nt	nt	3.3%	-17.6
O=c1[nH]c(=O)n(C2CCCCC2)c(O)c1C1=Nc2ccccc2SC(c2ccc(Cl)cc2)C1 (centres undefined)	?	8.7%	-4.2%	nt	-4.0%	nt
O=C(Cc1ccc(N(CCCl)CCCl)cc1)NC(Cc1ccc(Cl)cc1)C(=O)O (centres undefined)	14.2%	39.8µM*	1.9%	-4.0%	4.1%	4.5
SMILES	Pin1 inhibitor	rTrxR1 inhibitor	KAT2A inh	GALK inhibitor	TrxR1 substrate	Giardia killer
CCOc1ccc(N2C(=O)/C(=C\c3cccs3)C(=O)NC2=S)cc1	?	22.4µM*	-22.6%	-1.6%	22.6%[57.1 µM]	9.2
O=C(CCN1CC2CCC(CC2)C1)c1cccs1	4.3%	0.447µM*	nt	nt	7.4%[11.4 µM]	-15.0
O=C1NC(=O)C(=Cc2ccccc2Oc2ccc(F)cc2)C(=O)N1	-8.5%	12.6µM*	-2.0%	-2.8%	-3.9%[57.1 µM]	-1.2
CC1=C(O)C(=O)C=C2C1=CC=C1C2(C)CCC2(C)C3CC(C)(C(=O)O)CCC3(C)CCC12C (centres undefined)	?	20µM*	nt	nt	-13.7%	?
Nc1c([N+](=O)[O-])ccc(Oc2ccccc2)c1Cl	nt	nt	5.4%	nt	nt	nt
O=C1C(I)=CC(=C(c2cc(I)c(O)c(I)c2)c2ccccc2C(=O)O)C=C1I	nt	nt	3.55µM*	nt	nt	nt
CC(C)c1cc2c(c(O)c1O)[C@@]1(C(=O)O)CCCC(C)(C)[C@@H]1CC2	nt	nt	-23.0%	nt	nt	nt
O=C1NC(=O)C(=Cc2cccs2)C(=O)N1	-1.7%	9.1%[2.29 µM]	nt	nt	8.9%[2.29 µM]	18.1
COc1ccc2c3c1OC1C[C@@H](O)C=C[C@@]31CCN(C)C2 (some centres undefined)	nt	nt	-7.3%	nt	nt	nt
O=[N+]([O-])c1cc(-c2ccc([As](=O)(O)O)cc2)ccc1[As](=O)(O)O	nt	nt	-1.2%	7.2%	nt	nt
CN1CCC(O)(c2ccc(Cl)cc2)C(C(=O)c2ccc(Cl)cc2)C1 (centres undefined)	-1.9%	0.112µM*	-2.7%	7.7%	4.4%	-1.9
CCOc1ccc(N2C(=O)/C(=C/c3ccco3)C(=O)NC2=S)cc1	?	?	22.4µM*	3.0%	-4.4%	-19.0
CCc1ccc(Nc2nc3c(S(=O)(=O)c4ccc(C)cc4)nnn3c3ccsc23)cc1	0.7%	13.5%	0.7%	nt	41.6%	nt
COc1cc(/C=C2\C(=O)NC(=O)N(CCc3ccc(F)cc3)C2=O)ccc1O	?	14.1µM*	-2.2%	-1.0%	-9.4%	11.4
CC(C)C1C(=O)N2CCC[C@H]2[C@]2(O)O[C@](NC(=O)[C@@H]3C=C4c5cccc6[nH]cc(c56)C[C@H]4N(C)C3)(C(C)C)C(=O)N12 (some centres undefined)	nt	nt	-12.2%	nt	nt	nt
CC(C)C[C@H]1C(=O)N2CCC[C@@H]2[C@@]2(O)O[C@](NC(=O)[C@@H]3C=C4c5cccc6[nH]cc(c56)C[C@@H]4N(C)C3)(C(C)C)C(=O)N12	nt	nt	-12.0%[21.4 µM]	nt	nt	nt
CNC(CC(C)C)C(=O)NC1C(=O)NC(CC(N)=O)C(=O)NC2C(=O)NC3C(=O)NC(C(=O)NC(C(=O)O)c4cc(O)cc(O)c4-c4cc3ccc4O)C(O)c3ccc(c(Cl)c3)Oc3cc2cc(c3OC2OC(CO)C(O)C(O)C2OC2CC(C)(N)C(O)C(C)O2)Oc2ccc(cc2Cl)C1O (centres undefined)	-0.8%	-9.4%	nt	nt	3.0%	5.8
CN(C)c1ccc(N=O)cc1	nt	5.01µM*	nt	nt	?	nt
CC(C)C1C(=O)O[C@@H]2CCN3CC=C(COC(=O)[C@](C)(O)[C@]1(C)O)[C@H]23 (some centres undefined)	nt	nt	-3.7%	nt	nt	nt
C/C1=C/C(=O)O[C@@H]2C[C@@H](CC[C@H](C)/C=C\CC1)O[C@@](O)(C1CSC(=O)N1)C2 (some centres undefined)	nt	nt	-13.1%	nt	nt	nt
Cc1c(O)c(O)cc2c1CC=C1[C@]3(C)CC[C@]4(C)CC[C@@](C)(C(=O)O)CC4[C@]3(C)CC[C@]12C (some centres undefined)	nt	nt	-16.9%	nt	nt	nt
CON(C)C(=O)Nc1ccc(Br)cc1	nt	nt	1.1%	nt	nt	nt
C[C@@H](C(=O)O)c1ccc(C(=O)c2cccs2)cc1	nt	nt	0.0%[21.4 µM]	nt	nt	nt

High-throughput results (PubChem BioAssay)
